We go through 101 molecules from PubChem BioAssay AID1745850 (National Center for Advancing Translational Sciences (NCATS), 2022).

Hit rate of the full screen: of about 2,100 compounds, about 260 (12%) were called active. Not shown: some 58% with an inconclusive outcome. Calls follow the shape of the dose curve; as a rule, active = well fitted cell-killing curve with a large enough effect; inconclusive = small, poorly fitted or top-dose-only effect, or effect the other way; inactive = flat fitted curve, though single readings scatter. Some of the results follow. Where a call stands in place of a potency, no number is given.
Potency is read from the fitted curve at half-maximal effect.

The nature of this assay: Viability Counterscreen for Confirmatory qHTS for Inhibitors of ATXN expression. Also: nearly all actives have a fitted effect of over 50% in size. The conditions noted are these: HEK-293 ATXN2-luc cells viability, CellTiter-Fluor, 24 h. Put shortly: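 Luminescence read-out (SteadyGlo, 5 min) followed a 30 min Gly-Phe-AFC (25 uM final) viability fluorescence read. ATXN2-luciferase reporter cells were exposed 24 h to a dilution series. Medium-only wells served as the 100% inhibition reference.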
In general terms: A counterscreen serves to expose hits that act by an unwanted route or on another target.
For the molecule `CCc1cc(-c2[nH]ncc2-c2ccc(OC)cc2)c(O)cc1O`, the Potency result is “inactive”.
To `O=C(NN=Cc1ccc(O)cc1O)c1ccccc1NS(=O)(=O)c1cccs1` belongs “inactive”; to `COC(=O)c1ccccc1S(=O)(=O)NNC(=O)Nc1ccccc1`, “inactive”.
The same measure for `Cc1ccc2c(c1)-c1c(cnn1CC(=O)N1CCCN(Cc3ccccc3F)C1)CO2`: “inactive”; for `OC(c1cc(-c2cccc(Cl)c2)nc2ccccc12)C1CCCCN1` (stereo unspecified): 28.2 µM (active).
To `CCCCCC(=O)N/N=C(\C)c1ccccn1` belongs “inactive”.
For `CN1CCC2(CC1)N=C(c1ccc(F)cc1)C(=S)N2C(=O)c1ccc(C(C)(C)C)cc1`, the Potency entry was “inactive”.
The same measure for `CC(C)n1c(NCc2cc(Cl)ccc2O)nc2ccccc21`: “inactive”; for `Cc1cc(OCC(=O)Nc2ccc(Br)cc2)cc2c1C(=O)CC(C)(C)O2`: “inactive”.
To `CC(=O)NC(c1ccc(C)cc1)c1cc(Cl)c2cccnc2c1O` (stereo unspecified) belongs 11.2 µM (active); to `CC(C)C(=O)NC(c1cccc([N+](=O)[O-])c1)c1ccc2cccnc2c1O` (stereo unspecified), 7.94 µM (active); to `CS(=O)(=O)N(CC(O)CON=C1c2ccccc2-c2ccccc21)c1ccc(F)cc1` (stereo unspecified), “inactive”.
The same measure for `Cc1noc2ncnc(N3CCN(c4cccc(Cl)c4)CC3)c12`: “inactive”; for `Cc1cc(C)n(CCC(=O)N/N=C/c2ccc(O)cc2O)n1`: “inactive”; for `COc1ccc(OC)c(C(=O)/C=C/c2ccccc2C(F)(F)F)c1`: “inactive”.
Consider `Cc1cc(Br)ccc1NC(=O)c1cnc(N2CCN(c3ccccn3)CC2)c2ccccc12`, for which the Potency entry is “inactive”.
In the case of `O=[N+]([O-])c1cc(Cl)c(O)c2ncccc12`, the Potency was 11.2 µM (active).
In the case of `O=C(N/N=C/c1c(O)n(Cc2ccccc2)c(=O)c2ccccc12)c1cccnc1`, the Potency entry was “inactive”.
Take `O=[N+]([O-])c1ccc(O)c2ncccc12`: the Potency is 11.2 µM (active).
The same measure for `Cc1ccc(S(=O)(=O)N2CCc3ccccc3CC2)cc1`: “inactive”; for `O=C1CN(C(=O)c2c(F)cccc2F)C(c2ccc(F)cc2)c2cc(Br)ccc2N1` (stereo unspecified): “inactive”.
On to `O=C(Nc1cccc2ccccc12)OC1C=CS(=O)(=O)C1` (stereo unspecified), for which the Potency entry was “inactive”.
The same measure for `N#C/C(=C\C=C\c1ccccc1[N+](=O)[O-])C(=O)NC1CCCCC1`: 20 µM (active); for `CCCC/C(C)=N/NC(=O)c1cn(-c2ccccc2)nc1-c1ccccc1`: “inactive”.
As for `Nc1nc(NCCCN2CCOCC2)nc(Nc2ccccc2F)c1[N+](=O)[O-]`, the Potency result is “inactive”.
To `NC1=NC[C@H](Cc2ccccc2)N1CCCCC1CCCCC1` belongs “inactive”; to `CC(C)c1cccc(C(C)C)c1Nc1cn[nH]c1`, “inactive”; to `Cc1ccc(S(=O)(=O)/C(=C/Cl)NC(=O)c2ccccc2)cc1`, 22.4 µM (active).
The same measure for `COc1ccc(C(=O)/C=C/c2cccc(OCc3ccccc3)c2)cc1CSCC(=O)O`: “inactive”; for `O=C(CN1C(=O)c2ccccc2S1(=O)=O)c1ccc(O)c(O)c1`: “inactive”; for `COc1cccc(/C=N/NC(=O)CC(C)O)c1OC/C=C/c1ccccc1` (stereo unspecified): “inactive”.
To `COc1ccccc1NS(=O)(=O)c1cccc(C(=O)N/N=C/c2ccc([N+](=O)[O-])o2)c1` belongs 15.8 µM (active); to `COc1ccc2nc(NC(=O)C3CCN(S(=O)(=O)c4cccs4)CC3)sc2c1`, “inactive”; to `COc1ccc(NS(=O)(=O)c2ccc(C(=O)Nc3c(C)n(C)n(-c4ccccc4)c3=O)cc2)cc1`, “inactive”.
Consider `O=C(CNS(=O)(=O)c1ccc([N+](=O)[O-])cc1)N/N=C/c1ccc(O)cc1O`, for which the Potency result was “inactive”.
The same measure for `CC(C)(C)c1ccc(Oc2ccc(N)cc2)cc1`: “inactive”.
To `CCN(CCCn1c(=S)[nH]c2ccc(N3CCOCC3)cc2c1=O)c1ccccc1` belongs “inactive”; to `N#CCc1nc2ccccc2c(=O)[nH]1`, “inactive”; to `O=C(O)CSc1cc(NS(=O)(=O)c2ccc(Cl)cc2)c2ccccc2c1O`, 35.5 µM (active).
The same measure for `COc1ccc(CC(N)c2csc(NC(=O)c3ccccc3OC)n2)cc1` (stereo unspecified): “inactive”; for `O=C(Nc1cnn(C23CC4CC(CC(C4)C2)C3)c1)c1cnn2c(C(F)(F)F)cc(-c3ccco3)nc12`: 35.5 µM (active); for `Brc1cnc2nc(SCc3nc4ccccc4[nH]3)[nH]c2c1`: “inactive”.
In the case of `COC(=O)c1sc(NC(=O)c2ccc(OC)cc2OC)nc1C`, the Potency result is “inactive”.
The same measure for `COc1cccc(-c2nc(N3CCN(C)CC3)c3ccccc3n2)c1O`: “inactive”; for `O=C(CSCC(=O)Nc1ccccc1)N/N=C/c1c(O)ccc2ccccc12`: “inactive”; for `CCc1ccc(N(CC)C(=O)c2ccc3c(Cl)c4c(nc3c2)CCC4)cc1`: “inactive”.
To `Cc1cc(Oc2ccc(Cl)cc2)nc(-c2ccccn2)n1` belongs “inactive”; to `Cc1cc(O)c(C(C)C)cc1N=Cc1ccc(N(C)C)cc1`, “inactive”; to `CN(C)CCNc1cccc2sc3ccc(O)cc3c(=O)c12`, 22.4 µM (active).
To `c1ccc(Cn2c(-c3ccccc3)c[n+]3c2SCCC3)cc1` belongs “inactive”; to `COc1ccc(-c2cc(C3CCN(c4ccc(C(C)=O)cc4[N+](=O)[O-])CC3)[nH]n2)cc1`, 28.2 µM (active).
For the molecule `O=C(N/N=C/c1cc(Cl)ccc1O)c1cccnc1`, the Potency result was “inactive”.
To `CCOC(=O)N1CCN(S(=O)(=O)c2ccc(C(=O)NNc3nc4c(C)cc(C)cc4s3)cc2)CC1` belongs “inactive”.
To `Cc1ccc(C)c(OCCCC(=O)Nc2nccs2)c1` belongs “inactive”; to `Cc1ccc(NC(=O)CNC(=O)c2cccc(Cl)c2)nc1`, “inactive”; to `CC(=O)c1cccc(-c2csc3ncnc(Sc4nnnn4C)c23)c1`, 11.2 µM (active).
The same measure for `COc1ccc(C(NC(C)=O)c2cc(Cl)c3cccnc3c2O)cc1OC` (stereo unspecified): 10 µM (active).
In the case of `CN1CCN(c2ccc(-c3cc(NC=O)c4ncc(-c5ccc(F)c(Cl)c5)n4c3)cc2)CC1`, the Potency is 25.1 µM (active).
To `CC(C)=CCc1c(O)cc2oc3c(CC=C(C)C)c(O)c(O)c(CC=C(C)C)c3c(=O)c2c1O` belongs “inactive”; to `CN(C)CCNC(=O)c1ccc(Cl)c2cc3ccccc3nc12`, 10 µM (active); to `CCOc1ccc(NC(=O)Nc2nnc(CC(=O)NCc3ccccc3)s2)cc1`, “inactive”.
The same measure for `COc1cc(C(=O)OC(C)C(=O)N2CCc3ccccc3C2)ccc1OCC(=O)N1CCOCC1` (stereo unspecified): “inactive”.
The same measure for `COc1ccc(Oc2c(Cl)cnn(-c3ccccc3)c2=O)cc1`: 3.16 µM (active); for `CC(C)COCc1ccc(O)c2ncccc12`: “inactive”.
Take `CCC(C)(C)c1ccc(OCCCC[n+]2ccc(C)cc2)c(C(C)(C)CC)c1`: the Potency result was “inactive”.
As for `C=CCOc1ccc(CNc2ccc3[nH]c(=O)[nH]c3c2)cc1OC`, the Potency result is “inactive”.
Consider `Cc1sc2nc(CN3CCCC3)nc(N3CCC(C(N)=O)CC3)c2c1C`, for which the Potency entry was “inactive”.
Take `CCC(C)n1cnc2c(c1=O)c1nc3ccccc3nc1n2-c1ccc2c(c1)OCCO2` (stereo unspecified): the Potency entry was “inactive”.
The same measure for `COc1cccc(/C=N/n2c(N)c(S(=O)(=O)c3cccs3)c3nc4ccccc4nc32)c1OC`: 22.4 µM (active); for `Cc1ccc(NC(=O)CSc2ccc(Br)cc2)cc1S(=O)(=O)N1CCOCC1`: “inactive”; for `CCCCCn1c(=N)n(CC(O)COc2ccccc2OC)c2ccccc21` (stereo unspecified): 3.98 µM (active).
Regarding `O=C(Nc1ccc(Cl)c(Cl)c1)c1cccc(S(=O)(=O)NCc2cccnc2)c1`, the Potency was 3.16 µM (active).
The same measure for `COc1cccc(NC(=O)/C=C/c2ccc(S(=O)(=O)N3CCOCC3)cc2)c1`: “inactive”.
The same measure for `O=C(N/N=C(\Cc1ncc[nH]1)c1ccccc1)c1cccnc1`: “inactive”; for `O=c1c2c3c(sc2ncn1/N=C/c1ccc([N+](=O)[O-])o1)CCCC3`: 3.55 µM (active); for `Cc1cc(N2CCN(c3nc(-c4ccccc4)cs3)CC2)c2ccccc2n1`: “inactive”.
The same measure for `Cc1ccc(Nc2c(-c3ccccn3)nc3cccc(C)n23)cc1`: 8.91 µM (active); for `COc1ccc2[nH]c3c(N4CCC(O)(c5cccc(C(F)(F)F)c5)CC4)ncnc3c2c1`: 3.16 µM (active).
Regarding `CCOC(=O)Nc1ccc(N2CCOCC2)c(S(=O)(=O)Nc2ccc(Cl)cc2)c1`, the Potency entry was “inactive”.
The same measure for `CCN(CC)CCNc1ccc(CO)c2sc3ccccc3c(=O)c12`: 20 µM (active); for `CSc1sc(C(=O)NN)c2c1C1(CCC2)SCCS1`: “inactive”.
The same measure for `Cc1cc(C)c2nc(NNC(=O)c3cc(-c4cccs4)nc4ccccc34)sc2c1`: “inactive”; for `CCOc1ccc(S(=O)(=O)NCCC(=O)N2CC=C(c3ccccc3)CC2)cc1`: “inactive”; for `COc1cc(CNCc2ccncc2)cc(Br)c1OCc1ccccc1F`: “inactive”.
For the molecule `CCC(=O)NC(c1ccc(C)cc1)c1cc([N+](=O)[O-])c2cccnc2c1O` (stereo unspecified), the Potency is 22.4 µM (active).
`COc1cccc(OC)c1C(=O)OCC(=O)NC(=O)NCc1ccccc1`: the Potency entry is “inactive”.
To `Cc1ccnc(N2C(=O)c3cccc4c([N+](=O)[O-])ccc(c34)C2=O)c1` belongs “inactive”; to `Cn1cccc1/C=N/N1CCN(Cc2ccccc2Cl)CC1`, “inactive”.
With `OC(CNCCc1ccccc1)COc1ccc(OCC(O)CNCCc2ccccc2)cc1` (stereo unspecified), the Potency is 22.4 µM (active).
To `Cc1ccc(NC(=O)CCC(=O)c2cc(C)sc2C)nc1` belongs “inactive”; to `Cc1ccc(C)n1-c1ccc(C(=O)N2CCC(C(N)=O)CC2)cc1`, “inactive”; to `Cc1nn(-c2ccccn2)c2c1C(=O)CC(C)(C)C2N=[N+]=[N-]` (stereo unspecified), “inactive”.
The same measure for `CCCCN1C(=O)/C(=C2/Sc3ccccc3N2C)S/C1=N\c1ncn[nH]1`: “inactive”; for `CC1CCCCN1S(=O)(=O)c1ccc(C(=O)Nc2nnc(-c3ccccc3Cl)o2)cc1` (stereo unspecified): “inactive”.
To `C(=N\NC(=Nc1ccccc1)c1ccccn1)/c1ccccn1` belongs “inactive”; to `Nc1c(C(=O)NCCN2CCOCC2)c2nc3ccccc3nc2n1CCc1ccccc1F`, “inactive”.
Turning to `CC1CCCCC1NC(=O)/C(C#N)=C/C=C/c1ccccc1[N+](=O)[O-]` (stereo unspecified), the Potency is 2.82 µM (active).
Consider `S=C(NCc1ccc(Cl)cc1Cl)NC1CCCCC1`, for which the Potency entry was “inactive”.
To `CC(=O)Oc1ccc(Nc2ccccc2)cc1` belongs “inactive”; to `CC(=O)NC(c1cccs1)c1cc([N+](=O)[O-])c2cccnc2c1O` (stereo unspecified), 12.6 µM (active); to `COc1ccc(CNC(=O)CSc2nc(-c3ccccc3)cc(-c3cccs3)c2C#N)cc1`, “inactive”.
